VACV mCherry inh: qHTS for Stage-Specific Inhibitors of Vaccinia Orthopoxvirus: mCherry Reporter Primary qHTS | Vaccinia virus mCherry reporter infection, fluorescence | actives 0.63% (n = 310,000) | AID 720579, 2013 | Potency, µM (titrated, usually from 36.5 µM), inactives show at the highest dose activity change, negative = inhibition, usual class: inhibitors; calls by dose curve; tested in A549 cells; also: nearly all actives have a fitted effect of over 35% in size
Marburg entry inh: qHTS for inhibitors of binding or entry into cells for Marburg Virus; Marburg virus pseudotyped entry inhibition, cell reporter; Potency, µM (series often up to 37.8 µM), without a hit: at the highest dose activity change, negative = inhibition, usual class: inhibitors; actives 1.8% (n = 300,000); AID 540276, 2011; calls by dose curve; tested in HEK293 cells
Vaccinia Venus: qHTS for Stage-Specific Inhibitors of Vaccinia Orthopoxvirus: Venus Reporter Primary qHTS; Vaccinia virus Venus reporter expression, fluorescence; Potency, µM (series often up to 36.5 µM), inactives show at the highest dose activity change, negative = inhibition, actives largely listed as inhibitors; actives 0.46% (n = 330,000); AID 720580, 2013; calls by dose curve; tested in A549 cells; also: nearly all actives have a fitted effect of over 30% in size
Lassa entry inh: qHTS for Inhibitors of binding or entry into cells for Lassa Virus; Lassa virus pseudotype entry inhibition, cell reporter; Potency, µM (highest dose often 37.9 µM), for inactives: top-dose activity change, negative = inhibition, actives largely listed as inhibitors; actives 1.2% (n = 300,000); AID 540256, 2011; calls by dose curve; tested in HEK293 cells; also: nearly all actives have a fitted effect of over 50% in size
HCV inhibitor: qHTS Assay for Inhibitors of Hepatitis C Virus (HCV). Huh7.5.1 HCVcc-Cre infection, luciferase reporter, 44 h. actives 3.4% (n = 340,000). Potency, µM (titrated, usually from 41.8 µM), for inactives: at the top dose activity change, negative = inhibition, hits mostly inhibitors; active = well fitted inhibition curve with a large enough effect; inconclusive = small, poorly fitted or top-dose-only effect, or another doubt; inactive = no such curve, though single readings can be large or run the other way
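After 44 h co-culture of compound, cells and HCVcc-Cre (~0.5 moi), substrate is added for 15 min at room temperature and luciferase measured over 15 sec. Cells were seeded at 1,000/well and pre-cultured 4 h.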
* = called active by the depositor; i = inactive; ? = inconclusive; nt = no result shown; [ ] = remark or other dose. Rows were chosen to be rich in hits. Some 4.6% of all compounds tested hit in one or more screens of this group. % is scaled to controls: 0 for no effect and ±100 for the full control effect; potency is read from the fitted curve at half-maximal effect.

SMILES	VACV mCherry inh	Marburg entry inh	Vaccinia Venus	Lassa entry inh	HCV inhibitor
COc1ccccc1N1CCN(C(=O)/C=C/c2c(Cl)nc3ccccn23)CC1	i	?	-21.8%	?	11.2µM*
O=C(NCc1ccccc1Cl)C1CCCN(C(=O)c2cnn(-c3ccc(F)cc3)c2-n2cccc2)C1 (centres undefined)	-8.7%	nt	-9.1%	-5.0%[46.1 µM]	nt
Cc1cccc(-c2noc(-c3ccc(NC4CCCC4)c([N+](=O)[O-])c3)n2)c1	-11.9%	12.8%[46.1 µM]	-4.5%	6.2%[46.1 µM]	nt
Cc1nc(-c2ccccn2)nc(N(C)c2ccccc2)c1Cl	nt	nt	nt	nt	10µM*
COc1cc(C2Nc3ccccc3C(=O)N2c2ccc3c(c2)OCCO3)ccc1OCC(C)C (centres undefined)	-5.6%[1.46 µM]	?	-25.1%	?	?
Cc1c(C(=O)NCCN2CCOCC2)cnn1-c1nccc(-c2cc3ccccc3o2)n1	-5.5%	nt	-11.8%	nt	nt
COc1ccc(CCNC(=O)CCSc2nc(-c3ccco3)cc(C(F)(F)F)n2)cc1	-25.6%[1.46 µM]	-6.5%	-14.6%	-26.4%	?
O=C1C=C(Nc2cccnc2)c2ccccc2C1=O	?	?	10µM*	?	12.6µM*
COc1cc(=O)n2c(c1C(=O)N(C)Cc1nccs1)CCN(Cc1cc3ccccc3s1)CC2	-4.1%	nt	0.0%	nt	nt
CC(=O)c1ccc(N2CCN(C(=O)c3n[nH]c4ccccc34)CC2)cc1	-3.1%	?	-21.1%	-12.3%	-20.7%
CCn1c(C(=O)OC)cc2c1ccn2-c1ccc(F)cc1	-10.8%	15.3%	-6.2%	-11.9%	4.47µM*
COc1cc2nc(N3CCOCC3)nc(NC3CCN(Cc4ccccc4)CC3)c2cc1OC	-1.1%	nt	-19.6%	nt	nt
Cc1ccc[n+](C(C)C(=O)c2ccc(-c3ccccc3)cc2)c1 (centres undefined)	-5.0%	?	-28.7%	?	-22.5%
Cc1ccccc1-c1nc(CN2CCCC(C(=O)NCc3cccnc3)C2)c(C)o1 (centres undefined)	nt	?	nt	-5.5%	?
Cn1nc(-c2ccc(C(=O)Nc3ccc(F)cc3)cc2)c2ccccc2c1=O	-0.5%	?	-5.3%	?	?
COc1ccccc1NS(=O)(=O)c1cc(N2Cc3ccccc3C2=N)ccc1N1CCOCC1	-11.1%	7.08µM*	-13.3%	?	-20.4%
CCCn1cc(S(=O)(=O)c2ccc(CC)cc2)c(=O)c2ccccc21	-10.2%	-6.8%[46.1 µM]	-27.4%	-5.5%[46.1 µM]	nt
O=C(Cn1cnc2ccccc21)Nc1ccc(SC(F)F)cc1	-7.1%	3.16µM*	-22.7%	-16.3%[46.1 µM]	8.91µM*
COc1ccc(C(=O)N2CCCCC2CCN2CCOCC2)cc1 (centres undefined)	-11.5%	-4.1%[46.1 µM]	-2.7%	-1.9%[46.1 µM]	nt
COc1ccc([C@H]2/C(=C(\O)c3cnn(-c4ccccc4)c3C)C(=O)C(=O)N2CCN(C)C)cc1OC	nt	2.9%[46.1 µM]	nt	nt	nt
COc1cc2c(NC3CCN(C)CC3)nc(N3CCCN(C)CC3)nc2cc1OCCOCCN1CCCC1	-10.5%	nt	-10.5%	nt	nt
COc1ccc(NS(=O)(=O)c2ccc(N3CCOCC3)c(N)c2)cc1	nt	nt	nt	nt	6.31µM*
CCn1cnc2sc(C(=O)Oc3cccc(C)c3)c(C)c2c1=O	i	?	-8.2%	6.4%[46.1 µM]	1.41µM*
COc1ccc(C(=O)O/N=C(\N)c2ccc(OC)c(OC)c2)c(OC)c1	nt	1.2%	nt	nt	12.6µM*
COC(=O)[C@]1(C)N[C@H](CN(C)C(=O)Nc2ccc(C)cc2)[C@@H]2C(=O)N(C)C(=O)[C@@H]21	-10.4%	nt	-5.0%	nt	1µM*
O=C1O[C@H](Nc2ccc(Br)cn2)c2ccccc21	nt	5.1%	nt	nt	nt
COc1ccc(C(=O)Cn2c(C)nc([N+](=O)[O-])c2Br)cc1	3.55µM*	-1.0%	7.94µM*	-11.1%	?
COc1ccc(/C=C/c2nc3ccccc3n2C)cc1	?	?	?	0.112µM*	?
CCOC(=O)COc1ccc(S(=O)(=O)NCc2ccncc2)cc1	-12.1%	-29.7%	-13.6%	?	14.0%
CCn1c(SCC(=O)Nc2ccc3c(c2)OCCO3)nnc1-c1ccccn1	nt	19.9%	nt	0.6%	2.9%

Screens as filed in PubChem.
